TDP1 cell CPT: qHTS for Inhibitors of human tyrosyl-DNA phosphodiesterase 1 (TDP1): qHTS in cells in presence of CPT; chicken DT40 Tdp1-/-;hTDP1 cells + 20 nM CPT, ATP luminescence, 48 h; actives 12% (n = 420,000); Potency, µM (doses to about 46.2 µM), inactives show at the top dose activity change, negative = growth inhibition, most hits filed as inhibitors; AID 686979, 2013; note: nearly all actives have a fitted effect of over 55% in size
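Chicken DT40 Tdp1-/- cells stably complemented with human TDP1 were seeded at 400 cells/well in medium containing 20 nM camptothecin, exposed to pin-transferred compounds, and grown at 37 °C for at least 48 hr. Viability was read as ATP luminescence.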
RORgamma inh: qHTS for inhibitors of ROR gamma transcriptional activity | Nuclear receptor ROR-gamma (Mus musculus), P51450 | Drosophila S2 Gal4-RORgamma UAS-luciferase reporter, 20 h | Potency, µM (titrated, usually from 53.6 µM), without a hit: at the highest dose activity change, negative = inhibition, hits mostly inhibitors | actives 5.4% (n = 310,000) | AID 2551, 2010; note: nearly all actives have a fitted effect of over 60% in size
Target sequence (P51450 whole entry, looked up, the tested form may be a part): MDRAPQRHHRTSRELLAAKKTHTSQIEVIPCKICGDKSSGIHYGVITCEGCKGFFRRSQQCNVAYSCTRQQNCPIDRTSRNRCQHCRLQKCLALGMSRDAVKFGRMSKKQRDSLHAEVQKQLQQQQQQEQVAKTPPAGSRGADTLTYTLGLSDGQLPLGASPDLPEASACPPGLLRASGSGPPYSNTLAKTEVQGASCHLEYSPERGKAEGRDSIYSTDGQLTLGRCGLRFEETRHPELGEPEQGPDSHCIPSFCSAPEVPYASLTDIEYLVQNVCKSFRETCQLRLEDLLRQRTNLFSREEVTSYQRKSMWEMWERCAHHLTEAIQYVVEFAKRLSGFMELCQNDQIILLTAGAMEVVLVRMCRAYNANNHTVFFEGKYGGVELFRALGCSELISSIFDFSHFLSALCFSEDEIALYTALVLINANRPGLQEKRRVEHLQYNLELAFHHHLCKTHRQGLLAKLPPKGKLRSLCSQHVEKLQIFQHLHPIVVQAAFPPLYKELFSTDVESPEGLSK
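A Gal4/UAS one-hybrid system in insect cells: metallothionein-promoter Gal4–ROR gamma fusion plus Photinus luciferase reporter. Copper sulfate 700 uM final, 20 hr ambient incubation, luminescent detection after 10 min with reagent.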
ELG1 repair inh: qHTS screen for small molecules that inhibit ELG1-dependent DNA repair in human embryonic kidney (HEK293T) cells expressing luciferase-tagged ELG1 | actives 2.3% (n = 330,000) | AID 504467, 2011 | Potency, µM (doses to about 46.1 µM), inactives show at the highest dose activity change, negative = inhibition, hits mostly inhibitors | HEK293T ELG1-luciferase reporter, luminescence, 16 h; DNA damage induced by 5-fluorouridine; note: nearly all actives have a fitted effect of over 55% in size
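Cells (2,000 per well) received 5-fluorouridine plus test compound or DMSO and were incubated 16 hr at 37 °C, 5% CO2. Luciferase activity was read by luminescence 30 min after ONE-Glo addition; signal suppression marked inhibition of damage-induced ELG1 function.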
Gal4-VP16 FLuc: VP16 counterscreen qHTS for inhibitors of ROR gamma transcriptional activity. Drosophila S2 Gal4-VP16 UAS-luciferase, luminescence, 20 h. actives 3.5% (n = 310,000). Potency, µM (top dose mostly 53.6 µM), for inactives: at the top dose activity, negative = inhibition, actives largely listed as inhibitors. AID 2546, 2010;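 note: Gal4-VP16 expression switched on by copper sulfate through the metallothionein promoter; nearly all actives have a fitted effect of over 50% in size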
TDP1 cell noCPT: qHTS for Inhibitors of human tyrosyl-DNA phosphodiesterase 1 (TDP1): qHTS in cells in absence of CPT. AID 686978, 2013. Potency, µM (top dose mostly 46.2 µM), for inactives: at the highest dose activity change, negative = growth inhibition, most hits filed as inhibitors. actives 15% (n = 420,000). DT40 Tdp1-/- hTDP1 cells, no CPT, ATP luminescence, 48 h; note: nearly all actives have a fitted effect of over 55% in size
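Growth of hTDP1-complemented DT40 Tdp1-knockout cells is measured by ATP luminescence after at least 48 hr compound exposure at 37 °C, with DMSO substituting for the 20 nM CPT used in the parallel screen.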
12-LOX inh: Primary qHTS assay for inhibitors of human arachidonate 12S-lipoxygenase (ALOX12): Round 2; Potency, µM (top dose mostly 108 µM), for the others: top-dose activity change, negative = inhibition, most hits filed as inhibitors; Polyunsaturated fatty acid lipoxygenase ALOX12 (Homo sapiens), P18054; purified 12hLO, xylenol orange hydroperoxide absorbance; actives 1.1% (n = 580,000)
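Purified human 12hLO (150 nM final) in 25 mM Hepes, 0.01% Triton X-100, pH 7.0 was preincubated 15 min at room temperature with compound. Then 40 uM arachidonic acid was added, 30 min. Hydroperoxide was read by Fe-XO absorbance ratio 573/405 nm.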
* hit, by the source's call; u = inconclusive; x = not tested or not shown; [ ] = another dose, or the depositor's remark. A selection: hits, their analogues and other compounds. The true share with any hit is near 15%. Calls come from the whole dose curve; as a rule, active = well fitted curve in the direction sought with a large enough effect; inconclusive = small, poorly fitted or top-dose-only effect, or another doubt; inactive = no such curve, though single readings can be large; an effect the other way counts as inactive or inconclusive. % is set by controls: 0 for no effect and ±100 for the full control effect; potency is the fitted concentration of half-maximal effect.

SMILES	TDP1 cell CPT	RORgamma inh	ELG1 repair inh	Gal4-VP16 FLuc	TDP1 cell noCPT	12-LOX inh
CC1=C[C@@H](CN2C(=O)C(C)=C(C)C2=O)[C@H](C(C)C)C[C@H]1Cc1nc2ccccc2[nH]1	x	x	x	x	x	-15%[176 µM]
CC(C)(C)c1nc2cc(NC(=O)CNC(=O)c3ccc(Br)o3)ccc2o1	x	x	x	x	x	-25%
O=C(O)CS/C(=C/c1ccc2ccccc2c1)c1nc2ccccc2s1	x	x	x	x	x	-7%
Cc1ccc(Nc2nc(OC(C(F)(F)F)C(F)(F)F)nc(N3CCOCC3)n2)cc1	u	-36%	u	-12%	15µM*	3%
CSc1ccc(CCNC(=O)c2ccc(CS(=O)Cc3ccc(Cl)cc3)o2)cc1 (configuration not stated)	u	u	-2%	-5%	21µM*	u
COc1ccc(-c2csc(=NCCO)n2-c2ccccc2)cc1	u	u	u	-3%	18µM*	u
COc1cc(/C=C2\SC(=S)N(CCC(=O)Nc3ccc(O)cc3)C2=O)cc(OC)c1OC	u	u	23µM*	8%	16µM*	-22%
CCC(=O)Nc1c(C#N)c2nc3ccccc3nc2n1C1CCCCC1	-4%	14%	-7%	3%	-14%	7%
Cc1cc(SCNC(=O)c2ccccc2)nc(C(C)C)n1	-11%	13µM*	9%	u	-18%	-11%
C/C(=N\Nc1cc(N2CCOCC2)ncn1)c1cccc([N+](=O)[O-])c1	u	-7%	-13%	2%	16µM*	0%
O=C(Nc1ccc(N2CCCCCC2)cc1)c1cccc(S(=O)(=O)N2CCOCC2)c1	7.3µM*	x	0%	x	4.1µM*	u
COc1ccccc1-c1ccc(/C=C2\C=CC(=O)O2)o1	21µM*	-6%	u	u	u	u
CCC(C)[C@H](NC(=O)Nc1ccc(C)cc1C)C(=O)O (some centres not stated)	12µM*	2%	3%	5%	-61%	61%
CC(OC(=O)c1ccc(-n2cnnn2)cc1)C(=O)N1CCCc2ccccc21 (configuration not stated)	x	x	x	x	x	-3%
CC(=O)N1c2ccc(S(=O)(=O)NCCC(=O)NCCc3cccc(C)c3)cc2CC1C (configuration not stated)	u	9%	u	0%	-22%	-2%
O=C1CC2(C(=O)Nc3c(Cl)cccc32)c2sc(C(=O)O)c(-c3ccccc3)c2N1 (configuration not stated)	x	x	x	x	x	-30%
CCN(CC)S(=O)(=O)c1cccc(NC(=O)COc2ncnc3sc(C)c(C)c23)c1	x	x	x	x	x	-48%
CCCN(C(=O)c1cn(C)c(=O)c2cc(OC)c(OC)cc12)c1cccc(C)c1	x	x	x	x	x	13%
CCN(CC)c1ccc(S(=O)(=O)N2CCOCC2)cc1NC(=O)Nc1ccccc1	u	x	u	x	21µM*	u
CCc1ccc(CN2CCC3(CC2)Cc2ccccc2CNC3=O)cc1	x	x	x	x	x	4%[6.33 µM]
N#C/C(=C/c1ccccc1[N+](=O)[O-])c1nnc2n1CCCCC2	12%	-7%	9%	-5%	-2%	-23%
CC1=C[C@@H](CNC(=O)Cn2cnnn2)[C@H](C(C)C)C[C@H]1Cc1nc2ccccc2n1C	x	x	x	x	x	10%[176 µM]
C[S+](=O)([O-])c1cccc(-c2nccc3c(=O)cc(N4CCOCC4)oc23)c1	x	x	x	x	x	56µM*
O=C(Nc1ccncc1)Nc1cccc(Cl)c1Cl	23µM*	-3%	7%	-16%	u	0%
COCC(C)n1c(C)cc(C(=O)CSc2nc3nc(C)cc(C)n3n2)c1C (configuration not stated)	x	x	x	x	x	-14%

Source: PubChem BioAssay (National Center for Advancing Translational Sciences (NCATS))
